Source: PubChem (several laboratories)
PfHsp90 yeast 2 = inhibits growth of yeast expressing Plasmodium falciparum Hsp90; S. cerevisiae expressing PfHsp90, BacTiter-Glo ATP, 48 h; yeast lacking PDR1 and PDR3 efflux regulators; inhibition, % at 9.4 µM; hit rate 0.32% among 310,000; AID 504621;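 active = every replicate shows inhibition above about 80%, whatever the replicate mean, limit read from the data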
NALP3 yeast inh = inhibitors of NALP3 inflammasome in yeast | Yeast reconstituted NLRP3/ASC/caspase-1, beta-gal luminescence, 24 h | inhibition, % at 10 µM | hit rate 0.39% among 330,000 | AID 2825;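 active = inhibition of 50% or more; inactive = inhibition below 50%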
TIM10 inh = growth inhibitors of TIM10 yeast strain; hit rate 1.4% among 330,000; inhibition, % at 10 µM; S. cerevisiae TIM10 strain growth, BacTiter-Glo luminescence, 24 h; AID 463195;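 active = inhibition of 40% or more at the single tested concentration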;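 note: wild-type TIM10 isogenic control strain grown at permissive 25 °C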
tim10-1 inh = growth inhibitors of tim10-1 mutant yeast | S. cerevisiae tim10-1 ts strain growth, BacTiter-Glo, 24 h | inhibition, % at 20 µM | hit rate 2.2% among 330,000 | AID 463190;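 active = inhibition of at least 40%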;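 note: mutant grown at 25 °C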
NALP1 inh = blocks the NALP1 inflammasome reconstituted in yeast. S. cerevisiae NALP1/ASC/caspase-1 growth, X-gal OD620, 72 h. inhibition, % at 10 µM. hit rate 0.61% among 280,000. AID 2071; in the data active = inhibition mostly above about 24%, no sharp cut-off; inactive = mostly below about 32%
tim23-1 inh = tim23-1 yeast growth inhibition; S. cerevisiae tim23-1 growth, BacTiter-Glo luminescence, 24 h; inhibition, % at 20 µM; hit rate 1.3% among 330,000; AID 463212;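 active = growth inhibition of the mutant yeast at or above 50%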;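 note: temperature-sensitive mutant grown at 25 °C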
tim10-1 conf = confirmation of tim10-1 mutant yeast growth inhibitors; AID 463213; shares compounds with tim10-1 inh; S. cerevisiae tim10-1 ts strain growth, BacTiter-Glo, 24 h; hit rate 56% among 7,400; inhibition, % at 20 µM;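 active = inhibition of yeast growth at or above a set limit in either of two repeat tests at 20 µM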;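 note: tim10-1 mutant grown at permissive 25 °C to find synthetic lethal compounds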
tim10 confirm = confirmation of TIM10 yeast growth inhibitors. shares compounds with TIM10 inh. S. cerevisiae tim10 strain growth, BacTiter-Glo luminescence, 24 h. inhibition, % at 10 µM. hit rate 63% among 4,600. AID 463215;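 active = inhibition of yeast growth at or above a set limit in either of two replicates at 10 µM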; note: this counterscreen used the strain with wild-type TIM10
tim23-1 conf = confirmation of tim23-1 mutant yeast growth inhibitors; shares compounds with tim23-1 inh; S. cerevisiae tim23-1 growth, BacTiter-Glo luminescence, 24 h; inhibition, % at 20 µM; hit rate 83% among 4,400; AID 463218;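 active = inhibition above about 39% in either of two replicate wells at 20 µM, limit read from the data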;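 note: temperature-sensitive tim23-1 mutant grown at 25 °C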
Large screens that a line does not name were inactive (follow-up assays come after a bar, where shown). Shown are actives, neighbours in structure and some others; about 4.2% of the full set was active somewhere.

Nc1nc(-c2ccc(F)cc2)cs1	none
CCN1/C(=C\C(=S)Nc2ccccc2)Sc2ccccc21	TIM10 inh 49.5, tim10-1 inh 45.2 | tim10-1 conf inactive | tim10 confirm 43.2
CC1=C(C)CC(C(=O)NCc2cccc(Cl)c2)C(C(=O)O)C1 (centres undefined)	none
Cc1cccc(NC(=O)C2CCCN(S(=O)(=O)c3cccs3)C2)c1C (centres undefined)	none
CCN(CC)Cc1nc2c(c(=O)[nH]1)C1(CCCCC1)Cc1ccccc1-2	TIM10 inh 50.4, tim10-1 inh 41.4, tim23-1 inh 50.2 | tim10-1 conf 41.1 | tim10 confirm 46.9 | tim23-1 conf 40.0
Cc1csc2ncnc(N3CCN(C(=S)Nc4ccc(C(F)(F)F)cc4)CC3)c12	none
O=[N+]([O-])c1cccc(-c2ccc(/C=N/NC(=S)Nc3cccc(F)c3)o2)c1	TIM10 inh 57.5, tim10-1 inh 51.6 (no result: NALP1 inh) | tim10-1 conf 46.2 | tim10 confirm 59.5
CCOC(=O)Cc1csc(Nc2ccc(Cl)cc2)n1	TIM10 inh 47.8, tim10-1 inh 51.8 | tim10-1 conf 41.0 | tim10 confirm 36.0
Cc1ccccc1C(=O)N1CCC(C(=O)Nc2ccccn2)CC1	none (no result: NALP1 inh)
CC(C)(C)c1ccc(C(=O)O/N=C(\N)c2ccccc2)cc1	TIM10 inh 82.5, tim10-1 inh 57.2, tim23-1 inh 83.5 | tim10-1 conf 45.0 | tim10 confirm 91.8 | tim23-1 conf 78.5
CCOC(=O)c1cnn(C)c1NC(=O)c1ccc([N+](=O)[O-])cc1	none
N#Cc1c(Nc2ccccc2)sc(C(=O)c2ccccc2)c1N	none
COc1cc(/C=N/NC(=O)c2ccc(F)cc2)ccc1OC(=O)c1ccco1	none
COc1cccc(CNCc2ccc(OC)cc2OC)c1	none
CC(OC(=O)CCCC(=O)Nc1ccccc1)C(=O)c1ccccc1 (centres undefined)	none
COc1cc2c(cc1OC)C(C)=NCC2	none
CCn1c(CCC(=O)N(C)CC(=O)Nc2cccc(F)c2)nc2cc(S(=O)(=O)N(C)C)ccc21	none (no result: NALP1 inh)
O=C(c1cc2ccccc2oc1=O)N(Cc1ccccc1)CC1CCCO1 (centres undefined)	none
Clc1ccccc1CSc1cc2c(nn1)-c1ccccc1CC2	none
Cc1noc(-c2ccc(Cl)cc2)c1C(=O)O/N=C(\N)c1ccc(C(C)(C)C)cc1	TIM10 inh 75.7, tim10-1 inh 44.6, tim23-1 inh 71.3 (no result: NALP1 inh) | tim10-1 conf inactive | tim10 confirm 84.5 | tim23-1 conf 58.0
CC(OC(=O)Cc1ccc(Br)cc1)C(=O)NC1CCCC1 (centres undefined)	none (no result: PfHsp90 yeast 2, NALP1 inh)
C/C(=N\NC(=S)NC1CCCCC1)c1cccs1	TIM10 inh 58, tim10-1 inh 41, tim23-1 inh 53 | tim10-1 conf inactive | tim10 confirm 36 | tim23-1 conf 49
CC1CCN(C(=S)c2cn(Cc3ccccc3F)c3ccccc23)CC1	TIM10 inh 42, tim10-1 inh 43 | tim10-1 conf 32 | tim10 confirm inactive
CC(C(=O)NCc1ccccc1)n1cc([N+](=O)[O-])cn1 (centres undefined)	none
C/C(=N\NC(=O)c1ccccc1NC(=O)c1ccc(Cl)cc1)c1ccncc1	TIM10 inh 95.5, tim10-1 inh 96.2, tim23-1 inh 95.0 | tim10-1 conf 97.2 | tim10 confirm 95.8 | tim23-1 conf 100.4
CCOc1ccc(N/C(=C(/C(Cl)=C(Cl)Cl)[N+](=O)[O-])n2cncn2)cc1	none (no result: PfHsp90 yeast 2)
CCOc1ccc(-c2nnc3ccc(SC(C)C)nn23)cc1	TIM10 inh 42, tim10-1 inh 48 | tim10-1 conf 45 | tim10 confirm 51
Cc1cc(C(F)(F)F)c2sc(N)nc2n1	none
CC(C)COC(=O)c1ccc2c(c1O)C(=O)c1ccccc1C2=O	TIM10 inh 47, tim10-1 inh 58 | tim10-1 conf 42 | tim10 confirm 40
CC(C)Sc1nc2[nH]ncc2c(=O)[nH]1	none (no result: PfHsp90 yeast 2)
O=S(=O)(NCCSCc1ccc(Cl)c(Cl)c1)c1ccc2c(c1)OCCO2	TIM10 inh 53, tim10-1 inh 47, tim23-1 inh 55 (no result: NALP1 inh) | tim10-1 conf 33 | tim10 confirm 36 | tim23-1 conf 49
CC(=O)c1ccc2noc(-c3ccc(C)cc3)c2c1	none
Cc1cccc(C(=O)OC(C)CN2C(C)CCCC2C)c1 (centres undefined)	none
N/C(=N\OC(=O)c1ccc2ccccc2c1)c1ccncc1	tim10-1 inh 65.0, tim23-1 inh 51.0 | tim10-1 conf 55.2 | tim23-1 conf 54.9
CC1CCC2(CC1)NC(=O)N(CC(=O)NCCc1ccccc1)C2=O (centres undefined)	none (no result: NALP1 inh)
O=C(O)c1cccc(N/N=C/c2cc(Br)cc(Br)c2O)c1	PfHsp90 yeast 2 110.2, tim10-1 inh 49.2, tim23-1 inh 77.8 | tim10-1 conf 42.2 | tim23-1 conf 74.2
COc1ccccc1NC(=O)c1cnc(SCC(=O)NCCc2ccccc2)n(C)c1=O	none (no result: NALP1 inh)
COc1ccc(C(=O)NC(=S)NCc2ccco2)cc1Br	tim10-1 inh 46, tim23-1 inh 54 | tim10-1 conf 38 | tim23-1 conf 53
Cc1cc2n(n1)C(c1ccc(O)cc1)Nc1ccccc1-2 (centres undefined)	TIM10 inh 55, tim10-1 inh 54, tim23-1 inh 50 | tim10-1 conf 46 | tim10 confirm 48 | tim23-1 conf 54
Cc1ccccc1N=Cc1c(O)n(-c2nccs2)c(=O)c2ccccc12	TIM10 inh 47, tim10-1 inh 48, tim23-1 inh 59 | tim10-1 conf 47 | tim10 confirm 46 | tim23-1 conf 56
O=C(CSCc1cccc(Br)c1)N=Nc1c(O)[nH]c2ccccc12	tim10-1 inh 45, tim23-1 inh 53 (no result: PfHsp90 yeast 2) | tim10-1 conf inactive | tim23-1 conf 59
Fc1ccc(Sc2nc(-c3ccccc3)nnc2C(F)(F)F)cc1	tim10-1 inh 60, tim23-1 inh 60 | tim10-1 conf 36 | tim23-1 conf 55
CCOC(=O)c1sc2nc(NC(=O)C(C)(C)C)sc2c1C	TIM10 inh 41, tim10-1 inh 55, tim23-1 inh 63 | tim10-1 conf 31 | tim10 confirm 44 | tim23-1 conf 57
Nc1nc(-c2ccccc2)cs1	none
Cc1ccc([C@H]2C(C(=O)O)=CC[C@@H](c3cccs3)N2S(=O)(=O)c2ccc(C)cc2)cc1	none (no result: NALP1 inh)
COc1ccc(S(=O)(=O)N2CCN(C(=O)c3oc4ccccc4c3C)CC2)cc1	TIM10 inh 44.2, tim10-1 inh 57.3, tim23-1 inh 53.3 | tim10-1 conf 43.4 | tim10 confirm 55.4 | tim23-1 conf 54.1
Cc1ccc(CS(=O)(=O)c2ncc(Cl)c(C(=O)Nc3ccc(OC(F)F)cc3)n2)cc1	tim10-1 inh 44, tim23-1 inh 65 | tim10-1 conf inactive | tim23-1 conf 52
Cc1ccc(SCCNS(=O)(=O)c2ccc3c(c2)OCCO3)cc1	TIM10 inh 51, tim10-1 inh 52, tim23-1 inh 55 | tim10-1 conf 42 | tim10 confirm inactive | tim23-1 conf 53
